Out of some 68,000 compounds screened, about 2,700 (4%) showed an effect of 50% or more. Many of the other results were omitted from the sample, so strong results are more common in it than they were.

The assay relates to Plasmodium berghei. The experiment in a line: Screen against P. berghei liver stage (PbLuc), transformed with Luciferase, at 2uM. In kind it is functional, HepG2. Particulars: tested at 2 uM.
As for `CNC(=O)CS(=O)(=O)C1CCN(S(=O)(=O)c2ccccc2Br)CC1`, the INHIBITION is listed as 27.5%. To `CC(C)=CCN1C[C@@H]2CC[C@H]1CN(Cc1coc(C)n1)C2` belongs -60.75%; to `Cc1ccsc1CN1CCn2c(COc3cccnc3)cnc2C1C` (stereo unspecified), 3.63%; to `O=C(Nc1ccccc1)N1C2CCC(O)(CC2)C1CN1CCOCC1` (stereo unspecified), 11.94%. To `COCCN1CC2(CCCN(C(=O)NCc3ccccc3)C2)CCC1=O` (stereo unspecified) belongs 13.53%.

On to `Cc1c(C(=O)O)nnn1-c1cccc2cccnc12`, for which the INHIBITION is -58.01%. To `Cc1ccc(C(=O)N2CCC3(CC2)CCN(Cc2ccccn2)C3=O)o1` belongs 2.5%; to `CN1CC2(CCCN(Cc3nnc(-c4cccc(F)c4)o3)C2)OC1=O` (stereo unspecified), 54.49%; to `CCc1c(C(=O)O)nnn1-c1cc(C)cc(C)c1`, -50.41%. To `CCN(Cc1noc(C2CC2)n1)C(=O)c1onc2ccccc12` belongs 51.31%; to `CNC(=O)c1nc(COc2c(C)occc2=O)no1`, 20.19%; to `CCc1nc2ccccc2c(=O)n1CC1(O)CCN(C(=O)C(C)C)CC1`, 59.91%. To `CCN(CC)C1COc2c(cc(Br)c(C)c2Br)C1=O` (stereo unspecified) belongs 58.18%; to `CCN(CC)S(=O)(=O)N(C)Cc1ccc2c(c1)OCCO2`, 8.06%; to `Nc1cccnc1N1CCN(c2ccccc2)CC1`, -43.35%. `CCc1cnc(CN(C(C)=O)C2CCN(CCc3ccccc3)C2)o1` (stereo unspecified): the INHIBITION is 51.94%.

Take `CCn1ccnc1C1CCCN(C(=O)c2sc(C)nc2C)C1` (stereo unspecified): the INHIBITION is on record as 58.56%. For `Cc1nc(C)n(CC2CCCN2CC(=O)Nc2cc(C)on2)n1` (stereo unspecified), the INHIBITION came to -1.02%. For `Cn1c(CCCNC(=O)Nc2cn[nH]c2)nc2ccccc21`, the INHIBITION is 29.13%. Consider `NC(=O)COc1ccc(CNCc2ccc(F)c(F)c2)cc1`, for which the INHIBITION is -52.95%. To `Cc1cccc(-c2nc(C)nn2CC(=O)NC2CCCC2)c1` belongs 25.74%; to `Nc1c(N2CCOCC2)ncnc1N1CCOCC1`, -18.65%; to `Cc1nc(N2CCOCC2)nc2c1CCN(C(=O)C1CCCCC1)CC2`, 36.99%. To `c1cc(-c2noc(C3CCC3)n2)cc(N2CCCCC2)n1` belongs -23.44%; to `CN(C)CC1CN(c2ncnc3[nH]ccc23)CCO1` (stereo unspecified), -35.72%; to `Cc1cc(NC(=O)C(C)C)n(-c2nc(C)c(C)c(=O)[nH]2)n1`, 27.11%. To `COCCCn1ccnc1-c1cnc(OC)nc1` belongs -26.85%; to `COc1cc(C(=O)NS(=O)(=O)c2cccc(C#N)c2)cc(OC)c1C`, -15.28%. For the molecule `O=C1CCc2cc(NC(=O)C3CCCN3c3nccs3)ccc2N1` (stereo unspecified), the INHIBITION is on record as -73.41%.

With `CCN(CC)c1nc(Nc2cccc(C(C)O)c2)nc2ccccc12` (stereo unspecified), the INHIBITION is listed as 6.9%. To `CNS(=O)(=O)c1ccc(CN2CCN3CCNC(=O)C3C2)cc1` (stereo unspecified) belongs -43.5%. To `COC1COC2(CCN(Cc3ccc4c(c3)OCO4)CC2)C1` (stereo unspecified) belongs 22.16%; to `COc1cc2nc3n(c(=O)c2cc1OC)CCN(C(=O)C1CCC1)CC3`, -50.24%; to `COCC1CN(CC2CC2)Cc2nn(C)cc21` (stereo unspecified), 30.38%. To `CCC(C)(C)NC(=O)CN(Cc1cccc(O)c1)C1CCC(O)CC1` (stereo unspecified) belongs 6.85%; to `CCNC(=O)c1cnc(Cc2ccc(F)cc2)s1`, 6.55%.

For the molecule `CN(CCc1ccncc1)C1CCCN(Cc2noc(C3CC3)n2)C1` (stereo unspecified), the INHIBITION is 22.34%. To `CN(Cc1ccc2nsnc2c1)CC1(O)CNCCOC1` (stereo unspecified) belongs -1.57%; to `Cc1ncsc1CCN(C)C(=O)c1ccc(Cn2cnnn2)cc1`, 89.46%; to `O=C(CN1CCCCCC1=O)NCC1CCN(c2ccccc2)C1` (stereo unspecified), -17.17%. Take `COc1ccc(C2(NCc3c(C)nc4c(C)cccn34)CCCC2)cc1`: the INHIBITION was -43.11%. In the case of `Cc1cc(C)n(CC(C)CNC(=O)N(C)Cc2cc(C)on2)n1` (stereo unspecified), the INHIBITION came out at 0.89%. To `CSCCc1n[nH]c2c1CN(S(=O)(=O)c1c(C)nn(C)c1C)CC2` belongs 59.8%. To `COc1c(CNCCC(=O)NC2CCCCC2)c(C(C)C)nn1C` belongs 64.16%; to `CC(CC(=O)O)CC(=O)Nc1sc2c(c1C(N)=O)CCc1ccccc1-2` (stereo unspecified), -0.22%.

Turning to `CCOC(=O)c1n[nH]cc1CN1CCOC(Cc2ccccc2)C1` (stereo unspecified), the INHIBITION stood at -30.18%.

`COCC(=O)N1CCC2(CCN(Cc3ccc(C)cc3)CC2)CC1`: the INHIBITION amounted to -4.2%.

Consider `CNC(=O)[C@H]1C[C@H]2OCC[C@H]2N(Cc2cccc3ccccc23)C1`, for which the INHIBITION is listed as 16.6%. To `O=C(CCC1CCCC1)NCCn1nc(C2CCNC2)c2cccnc21` (stereo unspecified) belongs 34.24%; to `CSCCC(Nc1nc(C)cc(C)n1)C(=O)NCC1CCOCC1` (stereo unspecified), 0.62%. With `O=C(c1cscn1)N1CCC2(CN(Cc3ccncc3)C2)C1`, the INHIBITION is reported as 55.66%. To `Cc1nc(CNc2ncc(Br)cn2)n[nH]1` belongs 33.78%; to `CC(C)c1nn(C)c(N(C)C)c1CNCc1ccnn1C`, 32.93%; to `Cc1nc2c(c(Nc3ccccn3)n1)CN(S(C)(=O)=O)CC2`, -48.89%. To `O=C1NCCCCC1NC(=O)N1CCCc2ccccc21` (stereo unspecified) belongs 12.66%. To `Cc1cc(C2CCCN2C(=O)Cn2c(C)cc(=O)c3ccccc32)on1` (stereo unspecified) belongs 64.83%. For the molecule `O=C(C1CCCC1)N1C[C@@H]2CCNC[C@@H]21`, the INHIBITION is listed as 34.79%. `Cc1ccc(-c2nc(CN3CCC(C(=O)N(C)C)CC3)cs2)o1`: the INHIBITION was 27.91%. To `COCCN1CCc2ncnc(-c3ccccc3)c2CC1` belongs 39.44%; to `COc1cc(C)c(S(=O)(=O)CC(=O)N(C)C2CC2)cc1OC`, 51.87%. To `NC(=O)C1CCN(C(=O)NCc2ccccc2-n2cccn2)C1` (stereo unspecified) belongs 32.41%; to `COc1ccc(C)cc1NC(=O)Cn1nc(C)c(C#N)c1N`, 5.32%; to `CN(C)c1nccc(N2CCO[C@H]3CN(Cc4ccsc4)C[C@H]32)n1`, -33.63%. To `CCOc1ncccc1C(=O)N1CCCC(c2nccn2CCOC)C1` (stereo unspecified) belongs -32.59%. Take `CC(C)n1[nH]c(=O)c2c1NC(=O)CSC2c1cccc(OCC(N)=O)c1` (stereo unspecified): the INHIBITION came to 9.29%. To `O=C1C(NS(=O)(=O)c2cc(F)cc(F)c2)CCN1Cc1ccccc1` (stereo unspecified) belongs 23.92%. As for `CNC(=O)c1cccnc1NCCOc1ccc(CC#N)cc1`, the INHIBITION stood at 54.29%. Consider `c1cnc(N2C[C@H]3CCN(CC4CC4)C[C@H]3C2)cn1`, for which the INHIBITION was 11.56%. To `COCC1CN(Cc2ccc(C)o2)Cc2nnn(C)c21` (stereo unspecified) belongs 38.83%; to `CN(Cc1cnn(C)c1)S(=O)(=O)N1CCCCCC1`, 47.68%; to `Cc1nn(C)cc1CN1CCC(c2ncc(Cl)cc2S(C)(=O)=O)CC1`, 20.51%. To `Cc1ccc2c(c1)c(Sc1ccccc1)c(CC(=O)O)n2C` belongs -36.84%; to `CN(C)CC1CN(c2ccc(C#N)cn2)CCO1` (stereo unspecified), 54.85%; to `CN1CCc2cc(C(=O)N(C)C)c(NCC3CC3)nc2CC1`, 23.97%. For `O=C1N(Cc2cccnc2)C[C@H]2CN(S(=O)(=O)c3ccccc3)CCN12`, the INHIBITION is recorded as 40.83%. To `CC(C)C[C@@H](CO)n1cc(-c2cnc(-c3ccco3)nc2)nn1` belongs -39.9%; to `Cn1c(=O)oc2ccc(Nc3ncc(C#N)cc3Cl)cc21`, -4.24%. To `COC(=O)C(NC(=O)CC(C)C)c1cc(F)ccc1F` (stereo unspecified) belongs 29.12%. To `O=S1(=O)c2ccccc2C2(CCN(Cc3cccnc3)C2)N1CC1CC1` (stereo unspecified) belongs 30.39%.

Turning to `Fc1ccc(-c2noc(C3COCCO3)n2)cc1F` (stereo unspecified), the INHIBITION came to -29.82%. To `COc1cccc(C(O)CNC(=O)CC2CCCCC2)c1` (stereo unspecified) belongs 51.96%; to `Cn1ccnc1CN(Cc1cccnc1)CC1CCCO1` (stereo unspecified), 41.82%; to `COC(=O)[C@H]1C[C@@H](O)CCN1S(=O)(=O)c1cc(Cl)ccc1OC`, 55.18%.

In the case of `Cc1ccc(CN2CCc3ncnc(-c4ccncc4)c3CC2)o1`, the INHIBITION is 76.36%. To `CCN(CC)C(=O)[C@@H]1C[C@@H](N)CN1C(=O)c1cc2c([nH]c1=O)CCC2` belongs 56.16%; to `CC(=O)N1[C@H](CN(C)C)C[C@@H]2CN(C(=O)Cc3cccs3)CC[C@@H]21`, 6.24%. Regarding `O=c1n(Cc2ncccn2)nc(C2CCNCC2)n1-c1ccccc1`, the INHIBITION is -0.59%. To `CC(C)N1CCC(C(=O)N2CCC(C(O)c3nccn3C)CC2)CC1` (stereo unspecified) belongs 6.4%. To `CN(C)CCN1CCC2(CCCN(C(=O)C3CCC3)C2)CC1` belongs -9.47%; to `O=C([C@H]1COC[C@H]2CN(C3CCCC3)C[C@H]21)N1CCCO1`, 0.13%; to `Cc1cc(C)cc(OCC(=O)N2CCCN(CC(N)=O)CC2)c1`, -28.76%.

In the case of `O=C(C1CN(c2ncc(F)cn2)CC12CCOCC2)N1CCOCC1` (stereo unspecified), the INHIBITION is on record as -45.73%. Turning to `Cc1cc(=O)[nH]cc1C(=O)N1Cc2ccccc2N(C)CC1C` (stereo unspecified), the INHIBITION is on record as 47.59%.

For the molecule `Cc1ccc(C(=O)N2CCC(Oc3cccc(C)c3C)CC2)c(=O)[nH]1`, the INHIBITION is on record as 7.64%. To `Cc1nc(C2CCCN(C(=O)c3cnn(C4CCCCC4)c3)C2)no1` (stereo unspecified) belongs -31.72%; to `CO[C@@H]1CC[C@H]2[C@H]1OCCN2CCOCc1ccccc1`, 3.11%; to `Cc1c(CN2CCCC(O)C2)[nH]c2ccc(F)cc12` (stereo unspecified), -1.51%. `c1cncc(OCc2n[nH]c3c2CN(Cc2cccs2)C3)c1`: the INHIBITION turned out to be 14.94%. To `CC(=O)N1CCCN(C(=O)NCCNc2cnccn2)CC1` belongs 64.71%; to `CC(C)NC(=O)N1Cc2nccn2CC(COc2cccnc2)C1` (stereo unspecified), 27.08%. To `CCC(=O)Nc1ccc2c(c1)C1(CCOCC1)CN2CCF` belongs -24.5%.

Values taken from ChEMBL document CHEMBL4513216, “Probing the Open Global Health Chemical Diversity Library for Multistage-Active Starting Points for Next-Generation Antimalarials” (ACS Infect Dis, 2020).
